Laboratory results published in PubChem BioAssay (NCATS).
Records with an inconclusive call do not appear. Entries that show only a call come without a potency. Unmarked numbers belong to inactive results. Calls of active or inactive are those of the source. Calls come from the whole dose curve; as a rule, active = well fitted inhibition curve with a large enough effect; inconclusive = small, poorly fitted or top-dose-only effect; inactive = flat fitted curve, though single readings scatter.

Test system: Zika virus NS2B-NS3 protease
Assay: Primary screen GU AMC qHTS for Zika virus inhibitors (AID 1347154); note: nearly all actives have a fitted effect of over 70% in size
Settings: Zika NS2B-NS3 unlinked protease, AMC fluorogenic substrate; series mostly up to 54.1 µM; activity change, negative = inhibition: at the top concentration
How it was run: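 Unlinked Zika NS2B hydrophilic domain–NS3 protease complex at 25 nM in 10 mM Tris-HCl pH 8.0, 0.01% Tween 20, with an AMC peptide substrate. Fluorescence change (340/450 nm) over 15 min at room temperature, normalized to controls, fitted to 4-parameter Hill.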
Potency is the fitted concentration of half-maximal effect.

Row | Structure (SMILES) | activity change, negative = inhibition | Potency
1 | CN(CCOc1ccc(CC2SC(=O)NC2=O)cc1)c1ccccn1 (stereo unspecified) | -11.5% | –
2 | C1CCC(C(CC2CCCCN2)C2CCCCC2)CC1 (stereo unspecified) | – | inactive
3 | O=C(O)c1cc(=O)[nH]c(=O)[nH]1 | – | inactive
4 | C[C@@H](NCCCc1cccc(C(F)(F)F)c1)c1cccc2ccccc12 | – | inactive
5 | O=P(O)(O)C(O)(Cc1cccnc1)P(=O)(O)O | – | inactive
6 | COc1ncnc(NS(=O)(=O)c2ccc(N)cc2)c1OC | – | inactive
7 | CCOC(=O)[C@H](CCc1ccccc1)N[C@H]1CCc2ccccc2N(CC(=O)O)C1=O | – | inactive
8 | CC(N)C12CC3CC(CC(C3)C1)C2 (stereo unspecified) | – | inactive
9 | CCn1cc(C(=O)O)c(=O)c2cc(F)c(N3CCNCC3)nc21 | – | inactive
10 | Cc1noc(NS(=O)(=O)c2ccc(N)cc2)c1C | – | inactive
11 | O[C@@H](CNC[C@H](O)[C@H]1CCc2cc(F)ccc2O1)[C@@H]1CCc2cc(F)ccc2O1 | – | inactive
12 | CCOc1cc(N)c(Cl)cc1C(=O)NCC1CN(Cc2ccc(F)cc2)CCO1 (stereo unspecified) | – | inactive
13 | Nc1ccc(S(=O)(=O)Nc2ccccn2)cc1 | – | inactive
14 | CCCCc1oc2ccc(NS(C)(=O)=O)cc2c1C(=O)c1ccc(OCCCN(CCCC)CCCC)cc1 | -3.37% | –
15 | OC(Cn1cncn1)(Cn1cncn1)c1ccc(F)cc1F | – | inactive
16 | NC(=O)c1ccc2[nH]ccc2c1 | 0.0749% | –
17 | O=C(N[C@H](CO)[C@H](O)c1ccc([N+](=O)[O-])cc1)C(Cl)Cl | – | inactive
18 | CCOCC(O)COc1ccc(NC(=O)CC[S+](C)C)cc1 (stereo unspecified) | – | inactive

Row | Structure (SMILES) | activity change, negative = inhibition | Potency
19 | CCn1cc(C(=O)O)c(=O)c2cc(F)c(N3CCN(C)CC3)cc21 | -3.56% [at 25.8 µM] | –
20 | CC1(C)[C@H](C(=O)O)N2C(=O)C[C@H]2S1(=O)=O | – | inactive
21 | Cc1cc(NS(=O)(=O)c2ccc(N)cc2)no1 | – | inactive
22 | N[C@@H](Cc1ccc(O)c(O)c1)C(=O)O | – | 27.1 µM (active)
23 | COc1cc2ncnc(Nc3cccc(Cl)c3)c2cc1OC | – | inactive
24 | COC(c1ccccc1)(c1ccccc1)[C@H](Oc1nc(C)cc(C)n1)C(=O)O | – | inactive
25 | Cc1nnc(C(=O)NC(C)(C)c2nc(C(=O)NCc3ccc(F)cc3)c(O)c(=O)n2C)o1 | – | inactive
26 | CC[C@H](C)C(=O)O[C@H]1C[C@@H](C)C=C2C=C[C@H](C)[C@H](CC[C@@H]3C[C@@H](O)CC(=O)O3)[C@H]21 | – | inactive
27 | CO[C@@H]1[C@@H](OC(N)=O)[C@@H](O)[C@H](Oc2ccc3c(O)c(NC(=O)c4ccc(O)c(CC=C(C)C)c4)c(=O)oc3c2C)OC1(C)C | – | inactive
28 | N[C@@H](C(=O)N[C@@H]1C(=O)N2C(C(=O)O)=C(Cl)CS[C@H]12)c1ccccc1 | – | inactive
29 | Cc1onc(-c2ccccc2Cl)c1C(=O)N[C@@H]1C(=O)N2[C@@H]1SC(C)(C)[C@@H]2C(=O)O | – | inactive
30 | O=S(=O)(c1cccc2cnccc12)N1CCCNCC1 | – | inactive
31 | C#CCN[C@@H]1CCc2ccccc21 | – | inactive
32 | COCCCOc1cc(C[C@@H](C[C@H](N)[C@@H](O)C[C@H](C(=O)NCC(C)(C)C(N)=O)C(C)C)C(C)C)ccc1OC | – | inactive
33 | COc1ccc2c(c1)c(CC(=O)OCC(=O)O)c(C)n2C(=O)c1ccc(Cl)cc1 | – | inactive
34 | CN(C)CCc1c[nH]c2ccc(C[C@H]3COC(=O)N3)cc12 | – | inactive
35 | CC(C)C1CCC(C(=O)N[C@H](Cc2ccccc2)C(=O)O)CC1 (stereo partly specified) | – | inactive
36 | Cc1c(-c2ccc(O)cc2)n(Cc2ccc(OCCN3CCCCCC3)cc2)c2ccc(O)cc12 | – | inactive
